Where “and” joins values, the source holds several entries; their conditions need not be identical. Equal entries are not always repeated. Calls of active or inactive are those of the source.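 The calls were made as follows: active = compounds whose cell count with miR-34 switched on is under 0.7 times the count with it off; inactive = the rest.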
Assay: sensitizers of A549 cells to miR-34 induction, primary screen, imaging, A549 dox-inducible miR-34, nuclei and caspase counts (AID 1347080); also: test concentration not given here
Conditions: A549 miR-34 inducible, Hoechst nuclei count, 48 h; stronger effect = lower value; cell number ratio, induced over uninduced

Question: For `C[C@H](NC(=O)Cc1cc(F)cc(F)c1)C(=O)N[C@H](C(=O)OC(C)(C)C)c1ccccc1`, which fold change is on record?
Answer: 0.918 (inactive)

Question: Which fold change does the source give for `Cc1ccc(NC(=O)c2cccc(N(C)C)c2)cc1NC(=O)c1ccc(O)cc1` here?
Answer: 1.11 (inactive) and 0.903 (inactive) and 0.921 (inactive)

Question: With `O=C(O)Cc1cccc(OCCCN(Cc2cccc(C(F)(F)F)c2Cl)CC(c2ccccc2)c2ccccc2)c1` as the compound, how does the fold change read?
Answer: 0.882 (inactive) and 1.33 (inactive)

Same assay, conditions: A549 miR-34 inducible, Hoechst nuclei count, 48 h; measured here: relative caspase fold change +Dox/-Dox

Question: For `O=C(/C=C/c1c(C(=O)O)[nH]c2cc(Cl)cc(Cl)c12)Nc1ccccc1`, which fold change is on record?
Answer: 1.32

Question: For `C[C@H](NC(=O)c1sccc1OCc1ccc(Cl)cc1)c1ccccc1`, which fold change is on record?
Answer: 1.01

Question: Which fold change does the source give for `CNC(=O)[C@H]1O[C@@H](n2cnc3c(NCc4cccc(I)c4)nc(Cl)nc32)[C@H](O)[C@@H]1O` here?
Answer: 0.816

Question: Which fold change does the source give for `COc1cc(SC)ccc1C(=O)N1CCC(Cc2ccccc2)CC1` here?
Answer: 0.962 and 1.6

Question: Which fold change does the source give for `N#C/C(=C(/N)Sc1ccc(N)cc1)c1ccccc1C(F)(F)F` here?
Answer: 0.995

Question: For `COc1ccc(-c2oc3cc(OC)ccc3c2C(=O)c2ccc(C#N)cc2)cc1`, which fold change is on record?
Answer: 1.26

Question: For `Oc1cc(O)cc(/C=C/c2ccc(O)c(O)c2)c1`, which fold change is on record?
Answer: 0.772 and 1.12 and 0.797

Question: Which fold change does the source give for `O=Nc1c(-c2c(O)[nH]c3ccccc23)[nH]c2ccccc12` here?
Answer: 0.96 and 0.857 and 0.731

Question: For `CN(CCOc1ccc(-c2ccc3c(c2)OCO3)cc1C(C)(C)C)CC(=O)O`, which fold change is on record?
Answer: 1.03

Question: For `FC(F)(F)c1ccc(/C=C/c2nc(COc3ccc(CCCCn4ccnn4)cc3)co2)cc1`, which fold change is on record?
Answer: 2.06

Question: For `C=CCc1cccc(/C=N/NC(=O)CN2CCN(Cc3ccccc3)CC2)c1O`, which fold change is on record?
Answer: 0.357 and 1.59 and 1.69

Question: Which fold change does the source give for `C[C@@H](N)C1CCC(C(=O)Nc2ccncc2)CC1` (some centres undefined) here?
Answer: 0.978 and 1.24

Question: With `Cc1cccc(C#Cc2ccccc2)n1` as the compound, how does the fold change read?
Answer: 0.95 and 0.499 and 0.79

Question: For `Nc1nccc(-c2ccc3noc(-c4ccc(Cl)cc4)c3c2)n1`, which fold change is on record?
Answer: 2.19

Question: With `Nc1ncnc2c1ncn2[C@@H]1O[C@H](CO)C[C@H]1O` as the compound, how does the fold change read?
Answer: 1.64

Question: Which fold change does the source give for `NC(=O)c1ccc(-c2nc(-c3ccc4c(c3)OCCO4)c(-c3ccccn3)[nH]2)cc1` here?
Answer: 1.17 and 1.19

Question: With `CC(C)N(CCC(=O)c1ccc2ccccc2c1)Cc1ccccc1` as the compound, how does the fold change read?
Answer: 1 and 0.533 and 0.643

Question: Which fold change does the source give for `COc1ccc(Nc2nccc(NCCO)n2)cc1` here?
Answer: 2.19 and 1.76

Question: For `CC(C)(C)/[N+]([O-])=C/c1ccc(S(=O)(=O)O)cc1S(=O)(=O)O`, which fold change is on record?
Answer: 1.12

Question: With `CC(C)c1onc(-c2c(Cl)cccc2Cl)c1COc1ccc(/C=C/c2cccc(C(=O)O)c2)c(Cl)c1` as the compound, how does the fold change read?
Answer: 1.32

Question: Which fold change does the source give for `COc1cc2c(cc1O)CC[C@@H]1[C@@H]2CC[C@]2(C)[C@@H](O)CC[C@@H]12` here?
Answer: 0.815 and 0.616

Question: For `Cc1ccccc1C(=O)c1ccc(Nc2ccc(Br)cc2N)cc1Cl`, which fold change is on record?
Answer: 1.33

Question: For `N#C/C(=C\c1ccc(O)c(O)c1)C(=O)NCc1ccccc1`, which fold change is on record?
Answer: 1.17 and 1.42

Question: With `CCOC(=O)C(C)Oc1cccc2c(=O)n(CC(=O)Nc3ccc4c(c3)OCCO4)ccc12` (centres undefined) as the compound, how does the fold change read?
Answer: 0.783 and 1.31

Question: Which fold change does the source give for `CC(C)C[C@@H](C(=O)N[C@H](C(=O)OC1CCCC1)c1ccccc1)[C@H](O)C(=O)NO` here?
Answer: 1.24

Question: Which fold change does the source give for `O=c1ncccn1[C@@H]1O[C@H](CO)[C@@H](O)[C@H]1O` here?
Answer: 1.17

Question: For `Clc1ccc(-c2nc3sccn3c2/C=N/OCc2ccc(Cl)c(Cl)c2)cc1`, which fold change is on record?
Answer: 1.07 and 1.53

Question: For `O=S(=O)(NCCNC/C=C/c1ccc(Br)cc1)c1cccc2cnccc12`, which fold change is on record?
Answer: 1.15 and 1.08

Question: For `Oc1ccc(Nc2nc(-c3ccc(Cl)cc3)cs2)cc1`, which fold change is on record?
Answer: 0.378 and 0.549 and 1.23

Question: Which fold change does the source give for `CCCC[C@@H](C=O)NC(=O)[C@H](CC(C)C)NC(=O)OCc1ccccc1` here?
Answer: 1.01 and 0.983

Question: For `O=C(c1ccc(Nc2nccc(-c3cc4ccccc4s3)n2)cc1)N1CCC(N2CCCC2)CC1`, which fold change is on record?
Answer: 0.636 and 0.577

Question: Which fold change does the source give for `Cc1ccc(S(=O)(=O)/C=C/C#N)cc1` here?
Answer: 0.97 and 2.14 and 4.02

Question: Which fold change does the source give for `CC(C)(Sc1ccc(CCN(CCCCC2CCCCC2)C(=O)NC2CCCCC2)cc1)C(=O)O` here?
Answer: 1.38 and 0.651 and 0.687

Question: Which fold change does the source give for `C[C@H](NC(=O)Cc1cc(F)cc(F)c1)C(=O)N[C@H](C(=O)OC(C)(C)C)c1ccccc1` here?
Answer: 1.67

Question: With `Cc1ccc(NC(=O)c2cccc(N(C)C)c2)cc1NC(=O)c1ccc(O)cc1` as the compound, how does the fold change read?
Answer: 0.888 and 0.797 and 0.511

Question: With `O=C(O)Cc1cccc(OCCCN(Cc2cccc(C(F)(F)F)c2Cl)CC(c2ccccc2)c2ccccc2)c1` as the compound, how does the fold change read?
Answer: 0.748 and 1.3

Source: PubChem BioAssay
